About 83,000 compounds went through this panel and 20% of them were active in at least one assay; those are over-represented in the sample as a whole.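 For each line, cells grew in 96-well plates with the test compound present at a single concentration for 48 hours.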 Unmarked numbers belong to inactive results. Calls of active or inactive are those of the source. The calls were made as follows: active = growth percent below 10; inactive = the rest.

Experiment in all cases: NCI-60 one-dose screen, 48 h (100 = growth as untreated, 0 = no growth, -100 = all killed)
Details in all cases: 10 µM unless noted

Assay [1] relates to NCI-H23 lung.
Assay [2] relates to NCI-H226 lung.
Assay [3] deals with NCI-H322M lung.
Assay [4] deals with HOP-62 NSCLC.
Assay [5] has as its system NCI-H460 lung.
Assay [6] relates to HOP-92 NSCLC.
For assay [7], the system named is NCI-H522 lung.
The test system of assay [8] is A549/ATCC NSCLC.
For assay [9], the system named is 786-0 renal.
Assay [10] concerns COLO 205 colon.
Assay [11] concerns DU-145 prostate.
Assay [12] relates to K-562 leukemia.
Assay [13] deals with MALME-3M melanoma.
The subject of assay [14] is MDA-MB-231 breast.
In assay [15] the test system is RXF 393 renal.
Assay [16] concerns SF-268 CNS.
The subject of assay [17] is SF-295 CNS.
The test system of assay [18] is SF-539 CNS.
The test system of assay [19] is UACC-257 melanoma.
Assay [20] has as its system M14 melanoma.

`O=S(=O)(Oc1ccc(-c2cn3ccoc3n2)cc1)c1cccc(C(F)(F)F)c1`: the growth in assay [1] is 98%; in assay [2] it was 93.5%; in assay [3], 102%; in [4], 104%; in [5], 104%; in assay [6] it was 91.7%. Also, the growth in [7] is 90.3%; in assay [8] it was 99.6%; in assay [9] it was 99.9%; in [10], 115%; in [11] it was 101%; in [12], 101%. Besides, the growth was 98.6% in assay [13]; 102% in [14]; 98.2% in assay [15]; 102% in assay [16]; 90.4% in assay [17]; 94.3% in [18]. Moreover, the growth in [19] is 101%; in assay [20] it was 105%.

Turning to `COc1cc(C(=O)c2cc(C(C)=O)c3c(C)cccn23)cc(OC)c1OC`, the growth in assay [1] is 101%; in assay [2] it was 89.9%; in assay [3], 98.5%; in [4] it was 99.5%; in assay [5] it was 102%; in [6] it was 110%. The growth is 90.2% in assay [7]; 104% in assay [8]; 91% in assay [9]; 110% in [10]; 107% in assay [11]; 94.6% in [12]. The growth in [13] was 89.1%; in assay [14], 76.1%; in assay [15] it was 81.1%; in assay [16], 106%; in assay [17], 109%; in [18], 97.5%. For the same molecule, the growth in assay [19] was 98.2%; in assay [20], 96.1%.

As for `CCc1cc2c(cc1Cl)nc1c(=O)[nH]c(=O)nc-1n2CCOCC(C)(C)C`, the growth in [1] is 72.1%; in assay [2] it was 41.2%; in assay [3], 63.7%; in assay [4], 104%; in assay [5] it was 56.4%; in [6], 110%. Moreover, the growth in assay [7] is 70.5%; in assay [8], 75.5%; in assay [9], 81.1%; in assay [10], 58.2%; in assay [11], 94.5%; in assay [12], 57.4%. The growth in assay [13] was -9.68% (active); in assay [14] it was 67.2%; in [15], 75.5%; in assay [16] it was 88.1%; in assay [17] it was 71.8%; in [18], 84.2%. The values for the growth in [19] and in assay [20] were 73.3% and 61.8%, respectively.

As for `CCCc1[nH]c(-c2cc(N)ccc2Cl)c2c1C(=O)CCCC2`, the growth in assay [1] is 93.3%; in assay [2], 98.1%; in assay [3], 89.1%; in [4], 94.5%; in assay [5] it was 102%; in assay [6], 81.6%. The growth in assay [7] is 90.9%; in assay [8], 91.9%; in [9] it was 91%; in assay [10], 121%; in assay [11] it was 107%; in assay [12], 93.1%. In addition, the growth is 93.7% in assay [13]; 100% in assay [14]; 102% in assay [15]; 97.3% in assay [16]; 80.8% in [17]; 98.3% in assay [18]. The growth in assay [19] was 104%; in assay [20] it was 107%.

On to `CC(C)(C)c1cc(NC(=O)Nc2ccc(-c3cn4c5c(sc4n3)CCc3cn(CCCN4CCCCC4)cc3-5)cc2)no1`, for which the growth is -84.2% (active) in assay [1]; 92.6% in assay [2]; -78.8% (active) in assay [3]; -50.3% (active) in assay [4]; -69.1% (active) in [5]; 75.4% in assay [6]. For the same molecule, the growth in [7] is -55.3% (active); in assay [8], -79.6% (active); in assay [9] it was -98.1% (active); in assay [10], 5.79% (active); in assay [11] it was -96.4% (active); in assay [12], 3.01% (active). For the same molecule, the growth in [13] was -79.1% (active); in assay [14], -77.3% (active); in [15] it was -71.6% (active); in assay [16], -58.2% (active); in [17] it was -53.6% (active); in [18], -92.1% (active). Further, the values for the growth in assay [19] and in assay [20] were 51.3% and -93.6% (active), respectively.

`O=C(NNc1nc2cc(F)cc(F)c2n2cccc12)c1cccnn1`: the growth in assay [1] was 21.7%; in assay [2], -3.91% (active); in assay [3], 28.4%; in [4] it was 28.2%; in [5], 6.92% (active); in assay [6], 75.4%. The growth in [7] was 0.0735% (active); in assay [8] it was 17.5%; in [9], 14.3%; in [10], 16.3%; in assay [11], 20.8%; in [12] it was 12.8%. The growth is 21.4% in assay [13]; 30.2% in [14]; 22.3% in assay [15]; 12% in assay [16]; 9.98% (active) in assay [17]; 3.8% (active) in assay [18]. The growth was 3.33% (active) in assay [19] and 7.06% (active) in [20].

`CSc1ccc(/C(=N/N=C(N)N)c2ccc(F)cc2)cc1`: the growth in [1] is -36.7% (active); in [2] it was 0.244% (active); in [3], 67.5%; in assay [4] it was 36.1%; in assay [5] it was 6.38% (active); in assay [6], 33.4%. Moreover, the growth is 8.51% (active) in assay [7]; 16.4% in [8]; 17.7% in assay [9]; -42.2% (active) in assay [10]; 20.9% in assay [11]; 0.0764% (active) in assay [12]. Further, the growth in assay [13] is 90.4%; in assay [14] it was 24.2%; in assay [15], -4.77% (active); in assay [16], 36.3%; in assay [17], 11.8%; in assay [18] it was 10.4%. In addition, the growth in assay [19] was 66.1%; in [20], 3.79% (active).

The record behind these values is PubChem BioAssay (NCI).
